In PubChem BioAssay (Tox21):
Values without a mark were called inactive. Records with an inconclusive call do not appear. Where a call stands in place of a potency, no number is given. Calls of active or inactive are those of the source. Unless noted, the call rests on the fitted dose curve; in most records, active means well fitted curve in the direction sought with a large enough effect in the repeat runs; inconclusive means weak or mixed curves; inactive means no such curve, though single readings can be large; an effect the other way counts as inactive or inconclusive.

How the values were obtained:
[1] = molecular target: Estrogen receptor beta (Homo sapiens) (UniProt Q92731); test: qHTS assay to identify small molecule agonists of the estrogen receptor beta (ER-beta) signaling pathway (AID 1259377; active means well fitted activation curve with a large enough effect in the signal ratio in the repeat runs, not every such curve was filed as active; the % refers to the signal ratio)
Summary of the method: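 Ratiometric beta-lactamase FRET read-out came after 2 h substrate loading at room temperature. It followed 16 h compound treatment at 37C of GripTite HEK293T cells carrying a UAS-bla reporter, plated in 2% charcoal-stripped FBS medium.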

[2] = molecular target: Estrogen receptor beta (Homo sapiens) (UniProt Q92731); test: qHTS assay to identify small molecule antagonists of the estrogen receptor beta (ER-beta) signaling pathway (AID 1259378; active means well fitted inhibition curve with a large enough effect in the signal ratio in the repeat runs, not every such curve was filed as active; the % refers to the signal ratio)
Summary of the method: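 ER-beta-UAS-bla HEK293T (GripTite) cells in 2% charcoal-stripped FBS medium were preincubated 6 hr at 37C, dosed with compound, then stimulated with 1 nM E2 (final) for 16 hr; beta-lactamase reporter read by B/G FRET fluorescence after 2 hr substrate loading.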

[3] = qHTS assay to identify small molecule agonists of the androgen receptor (AR) signaling pathway in the presence of an antagonist - cell viability counter screen (AID 1259379);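 further: MDA-kb2 human breast cancer cells carrying an MMTV luciferase reporter; series mostly up to about 92 µM; nearly all actives have a fitted effect of over 25% in size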
Summary of the method: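 Cytotoxicity is assessed by CellTiter-Fluor in MDA-kb2 cells carrying an MMTV-driven luciferase reporter. Cells receive 3.0uM nilutamide plus compounds at 15 concentrations and incubate 16 hr at 37C without CO2 before fluorescence reading.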

[4] = qHTS assay to identify small molecule agonists of the estrogen receptor beta (ER-beta) signaling pathway - cell viability counter screen (AID 1259380); further: nearly all actives have a fitted effect of over 30% in size; further: potency means the concentration at half of the fitted maximal effect
Summary of the method: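 Cytotoxicity is measured in parallel with the reporter screen: after 16 hr compound exposure at 37C and a 2 hr LiveBLAzer step, CellTiter-Glo is added to the same ER-beta-UAS-bla HEK293T wells and luminescence read after 30 min.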

[5] = qHTS assay to identify small molecule antagonists of the estrogen receptor beta (ER-beta) signaling pathway - cell viability counter screen (AID 1259382); further: series mostly up to about 92 µM; nearly all actives have a fitted effect of over 55% in size
Summary of the method: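 Cytotoxicity counter screen multiplexed with the beta-lactamase antagonist assay: GripTite HEK293T ER-beta-bla cells were treated 16 hr with test chemicals in the presence of 1nM 17-beta-estradiol, and viability was measured by CellTiter-Glo.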

[6] = molecular target: Estrogen receptor (Homo sapiens) (UniProt P03372); test: qHTS assay to identify small molecule agonists of the estrogen receptor alpha (ER-alpha) signaling pathway in the presence of an antagonist (AID 1259383; calls by dose curve; further: top concentration of the series differs between compounds; nearly all actives have a fitted effect of over 15% in size)
Summary of the method: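 Agonist-mode confirmation in the presence of the ER antagonist ICI-182,780 at 10.0nM final. Breast-derived VM7Luc4E2 reporter cells were exposed to compounds for 22hr, and ERE-driven luciferase was quantified by luminescence.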

[7] = qHTS assay to identify small molecule agonists or antagonists of the thyroid stimulating hormone receptor (TSHR) signaling pathway - wild type cell line counter screen (AID 1259384; calls by dose curve)
Summary of the method: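 Wild-type HEK293 cells were plated 18 h at 37 C/5% CO2, pin-dosed with compound plus Ro20-1724 medium, held 30 min at room temperature, then given cAMP-d2 and anti-cAMP-cryptate; fluorescence was read after 1 h. Fifteen concentrations, triplicate.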

[8] = molecular target: Thyrotropin receptor (Homo sapiens) (UniProt P16473); test: qHTS assay to identify small molecule antagonists of the thyroid stimulating hormone receptor (TSHR) signaling pathway (AID 1259385; calls by dose curve; further: nearly all actives have a fitted effect of over 20% in size)
Summary of the method: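 TSHR-HEK293 cells were plated and held 18 h at 37C/5% CO2, then given compound plus Ro20-1724 and stimulated with TSH at 1.5 ng/mL final. After 30 min at room temperature, cAMP was detected with cAMP-d2/anti-cAMP-cryptate (1 h) by fluorescence.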

[9] = qHTS assay to identify small molecule agonists of the estrogen receptor alpha (ER-alpha) signaling pathway in the presence of an antagonist - cell viability counter screen (AID 1259386);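 further: series mostly up to about 92 µM; cells exposed to compounds for 22 h at 37 °C before the viability read; nearly all actives have a fitted effect of over 30% in size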
Summary of the method: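 Cytotoxicity was measured in parallel with the ERE-luciferase agonist screen, in the same wells. The cells were VM7Luc4E2, which endogenously express ER-alpha, and treatment was with compounds plus 10.0nM ICI-182,780 for 22hr.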

[10] = molecular target: Progesterone receptor (Homo sapiens) (UniProt P06401); test: qHTS assay to identify small molecule agonists of the progesterone receptor (PR) signaling pathway (AID 1346784; calls by dose curve; further: nearly all actives have a fitted effect of over 30% in size)
Summary of the method: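 Agonist qHTS: compounds pinned onto 3,000 PR-UAS-bla HEK 293T cells per well in charcoal-stripped serum medium, 16hr at 37C, then beta-lactamase activity measured by LiveBLAzer FRET fluorescence after 2 hours at room temperature.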

[11] = molecular target: Progesterone receptor (Homo sapiens) (UniProt P06401); test: qHTS assay to identify small molecule antagonists of the progesterone receptor (PR) signaling pathway (AID 1346795; active means well fitted inhibition curve with a large enough effect in the signal ratio in the repeat runs, not every such curve was filed as active; the % refers to the signal ratio)
Summary of the method: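 Antagonist mode with agonist R5020 at 1 nM final and 16 hr incubation at 37C. Reporter was beta-lactamase driven by UAS in HEK293T (PR-UAS-bla), 2% charcoal-stripped serum; signal from LiveBLAzer FRET substrate, 2 hr at room temperature.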

[12] = qHTS assay to identify small molecule antagonists of the progesterone receptor (PR) signaling pathway - cell viability counter screen (AID 1346798); further: series mostly up to about 92 µM; nearly all actives have a fitted effect of over 50% in size
Summary of the method: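 Cytotoxicity read as CellTiter-Glo luminescence (30 min, room temperature) in the same wells as the beta-lactamase readout. HEK293T PR-UAS-bla cells in charcoal-stripped 2% FBS received compound and R5020, then 16 h at 37C, 5% CO2.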

[13] = qHTS assay to identify small molecule agonists of the progesterone receptor (PR) signaling pathway - cell viability counter screen (AID 1346799; calls by dose curve; further: nearly all actives have a fitted effect of over 45% in size)
Summary of the method: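 Cytotoxicity measured by CellTiter-Glo luminescence (30 min, RT) in the same wells as the PR beta-lactamase agonist read. Those HEK293T cells had 16 h compound treatment at 37 C in 2% charcoal-stripped FBS medium.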

[14] = qHTS assay to identify small molecule antagonists of the TGF-beta/Smad signaling pathway - cell viability counter screen (AID 1346824); further: nearly all actives have a fitted effect of over 50% in size
Summary of the method: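 SBE-bla HEK 293T cells were plated overnight at 37 C, then given compounds in DMSO plus TGF-beta1 (added as 0.25 ng/mL solution) for 5 hr. After the bla read, CellTiter-Glo was added to the same wells and luminescence read after 30 min at room temperature.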

[15] = qHTS assay to identify small molecule agonists of the TGF-beta/Smad signaling pathway - cell viability counter screen (AID 1346829); further: top concentration of the series differs between compounds; nearly all actives have a fitted effect of over 45% in size
Summary of the method: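 After overnight seating at 37 C and 5% CO2, reporter cells got compounds for 5 hr and FRET substrate for 2 hr; cell viability then came from CellTiter-Glo luminescence.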

[16] = qHTS assay to identify small molecule agonists of the TGF-beta/Smad signaling pathway (AID 1346859; active means well fitted activation curve with a large enough effect in the signal ratio in the repeat runs, not every such curve was filed as active; the % refers to the signal ratio; further: series mostly up to about 77 µM)
Summary of the method: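 Fluorescence (ex 405 nm; em 460 and 530 nm) was read 2 h after LiveBLAzer FRET substrate at RT. The preceding compound treatment of overnight-plated SBE-bla HEK293T cells lasted 5 h at 37 C.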

[17] = Human pregnane X receptor (PXR) small molecule agonists, qHTS cell viability counter screen (AID 1346977); further: nearly all actives have a fitted effect of over 50% in size
Summary of the method: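 Same-well viability read: CellTiter-Fluor added after 23 hr compound exposure, fluorescence measured 1 hr later. Cells were PXR-Luc HepG2 seeded at 2,000/well in 5% charcoal-stripped FBS medium, rested 5 hr before dosing at 37 C.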

[18] = molecular target: Thyrotropin-releasing hormone receptor (Homo sapiens) (UniProt P34981); test: qHTS assay to identify small molecule antagonists of the thyrotropin-releasing hormone receptor (TRHR) signaling pathway (AID 1346877; active means well fitted inhibition curve with a large enough effect in the repeat runs, not every such curve was filed as active; further: series mostly up to about 51 µM)
Summary of the method: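 Antagonism is measured as suppression of the calcium response to 1 nM TRH in TRHR-HEK293 cells that have been dye-loaded for 2 h at 37 °C after overnight plating. Each compound is tested at 15 concentrations in triplicate.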

[19] = molecular target: Thyrotropin-releasing hormone receptor (Homo sapiens) (UniProt P34981); test: qHTS assay to identify small molecule agonists of the thyrotropin-releasing hormone receptor (TRHR) signaling pathway (AID 1346891; calls by dose curve; further: series mostly up to about 58 µM)
Summary of the method: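 Agonist-mode intracellular calcium readout: kinetic fluorescence over 3 min at 1 s intervals after compound addition to TRHR-HEK293 cells (18 h seeded, 2 h dye-loaded at 37 C). Fifteen concentrations, triplicates.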

Progesterone receptor (Homo sapiens), sequence (P06401 whole entry, looked up): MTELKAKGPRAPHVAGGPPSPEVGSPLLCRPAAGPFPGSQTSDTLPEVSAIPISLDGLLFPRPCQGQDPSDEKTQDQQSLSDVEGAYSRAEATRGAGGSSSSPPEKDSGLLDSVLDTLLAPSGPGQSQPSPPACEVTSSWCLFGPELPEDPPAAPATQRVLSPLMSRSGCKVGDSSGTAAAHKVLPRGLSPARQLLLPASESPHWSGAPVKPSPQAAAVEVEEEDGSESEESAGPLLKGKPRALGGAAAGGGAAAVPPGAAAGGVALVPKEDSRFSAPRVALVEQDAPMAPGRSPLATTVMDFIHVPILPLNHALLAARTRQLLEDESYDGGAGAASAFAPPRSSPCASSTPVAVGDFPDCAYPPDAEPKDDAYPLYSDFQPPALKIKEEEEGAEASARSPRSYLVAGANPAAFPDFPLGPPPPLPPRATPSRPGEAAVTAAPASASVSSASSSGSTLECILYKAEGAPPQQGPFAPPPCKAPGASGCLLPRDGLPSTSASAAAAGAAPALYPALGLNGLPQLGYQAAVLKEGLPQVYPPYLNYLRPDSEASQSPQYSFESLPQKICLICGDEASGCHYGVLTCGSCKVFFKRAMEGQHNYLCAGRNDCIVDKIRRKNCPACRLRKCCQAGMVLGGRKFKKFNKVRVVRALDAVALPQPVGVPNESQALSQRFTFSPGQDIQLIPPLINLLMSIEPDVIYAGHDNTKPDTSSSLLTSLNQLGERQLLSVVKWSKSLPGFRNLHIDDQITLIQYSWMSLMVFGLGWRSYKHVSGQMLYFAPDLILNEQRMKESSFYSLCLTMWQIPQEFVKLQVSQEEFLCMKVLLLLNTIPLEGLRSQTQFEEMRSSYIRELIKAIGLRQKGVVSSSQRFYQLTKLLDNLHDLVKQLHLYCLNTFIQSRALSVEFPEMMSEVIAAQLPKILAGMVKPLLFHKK
Estrogen receptor beta (Homo sapiens), sequence (Q92731 whole entry, looked up): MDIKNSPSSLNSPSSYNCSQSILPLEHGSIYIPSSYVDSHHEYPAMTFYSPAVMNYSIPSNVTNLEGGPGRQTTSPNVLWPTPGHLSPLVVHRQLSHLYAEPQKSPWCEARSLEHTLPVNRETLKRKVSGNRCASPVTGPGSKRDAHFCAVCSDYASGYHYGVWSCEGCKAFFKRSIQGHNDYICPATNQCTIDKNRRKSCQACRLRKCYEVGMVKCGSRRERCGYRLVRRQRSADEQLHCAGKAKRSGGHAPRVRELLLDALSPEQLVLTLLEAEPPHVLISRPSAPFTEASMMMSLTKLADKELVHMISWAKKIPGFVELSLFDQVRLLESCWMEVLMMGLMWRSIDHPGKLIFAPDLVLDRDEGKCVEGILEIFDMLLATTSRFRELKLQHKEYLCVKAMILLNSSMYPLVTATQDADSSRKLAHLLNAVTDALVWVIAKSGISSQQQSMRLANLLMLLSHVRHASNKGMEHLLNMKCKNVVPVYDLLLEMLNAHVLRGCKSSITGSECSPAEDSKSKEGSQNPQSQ
Thyrotropin-releasing hormone receptor (Homo sapiens), sequence (P34981 whole entry, looked up): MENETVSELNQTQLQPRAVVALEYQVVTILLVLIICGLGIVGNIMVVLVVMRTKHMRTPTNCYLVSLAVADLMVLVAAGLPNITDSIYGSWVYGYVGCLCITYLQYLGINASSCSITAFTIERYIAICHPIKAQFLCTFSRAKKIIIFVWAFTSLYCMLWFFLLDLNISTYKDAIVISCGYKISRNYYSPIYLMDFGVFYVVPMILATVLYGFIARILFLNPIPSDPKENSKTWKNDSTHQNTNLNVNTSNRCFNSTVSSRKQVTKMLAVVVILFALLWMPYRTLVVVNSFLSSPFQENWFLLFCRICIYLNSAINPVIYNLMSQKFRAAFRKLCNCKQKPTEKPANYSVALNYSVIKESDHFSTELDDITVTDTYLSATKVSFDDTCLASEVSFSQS
Thyrotropin receptor (Homo sapiens), sequence (P16473 whole entry, looked up): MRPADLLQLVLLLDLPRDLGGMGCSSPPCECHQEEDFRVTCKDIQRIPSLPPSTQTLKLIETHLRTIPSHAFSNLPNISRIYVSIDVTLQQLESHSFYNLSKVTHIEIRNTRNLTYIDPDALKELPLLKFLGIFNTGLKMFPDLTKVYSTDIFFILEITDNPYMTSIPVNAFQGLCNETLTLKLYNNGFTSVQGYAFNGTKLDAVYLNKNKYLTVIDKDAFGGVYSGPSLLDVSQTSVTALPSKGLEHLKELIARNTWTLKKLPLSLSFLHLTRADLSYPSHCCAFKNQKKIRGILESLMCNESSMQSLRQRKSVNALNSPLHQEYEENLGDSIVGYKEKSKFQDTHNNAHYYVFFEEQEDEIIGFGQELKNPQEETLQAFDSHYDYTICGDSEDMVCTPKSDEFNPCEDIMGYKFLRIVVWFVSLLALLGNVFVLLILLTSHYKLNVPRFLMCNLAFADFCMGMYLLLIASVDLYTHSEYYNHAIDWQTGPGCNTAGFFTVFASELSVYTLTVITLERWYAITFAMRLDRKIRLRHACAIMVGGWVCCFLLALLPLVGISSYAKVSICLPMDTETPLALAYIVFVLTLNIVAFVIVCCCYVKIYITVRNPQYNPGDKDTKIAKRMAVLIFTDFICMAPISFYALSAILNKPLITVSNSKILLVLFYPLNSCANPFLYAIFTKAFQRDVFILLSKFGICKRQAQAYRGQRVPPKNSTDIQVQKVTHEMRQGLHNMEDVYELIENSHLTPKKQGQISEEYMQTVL
Estrogen receptor (Homo sapiens), sequence (P03372 whole entry, looked up): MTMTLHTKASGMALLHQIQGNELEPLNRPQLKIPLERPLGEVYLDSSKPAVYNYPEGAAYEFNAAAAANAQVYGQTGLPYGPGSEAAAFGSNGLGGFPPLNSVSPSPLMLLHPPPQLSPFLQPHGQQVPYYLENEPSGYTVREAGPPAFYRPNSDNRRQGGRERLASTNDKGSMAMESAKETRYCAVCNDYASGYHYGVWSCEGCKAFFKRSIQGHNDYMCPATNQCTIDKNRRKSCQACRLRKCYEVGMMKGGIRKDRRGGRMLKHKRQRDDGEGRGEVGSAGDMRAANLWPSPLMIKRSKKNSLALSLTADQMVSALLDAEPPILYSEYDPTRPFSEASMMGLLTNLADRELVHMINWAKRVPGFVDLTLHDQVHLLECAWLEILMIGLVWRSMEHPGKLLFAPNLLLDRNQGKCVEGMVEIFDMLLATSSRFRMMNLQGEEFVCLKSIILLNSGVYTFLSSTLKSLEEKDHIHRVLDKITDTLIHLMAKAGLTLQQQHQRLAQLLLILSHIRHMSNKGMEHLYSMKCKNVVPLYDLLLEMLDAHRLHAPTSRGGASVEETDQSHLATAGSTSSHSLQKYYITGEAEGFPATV

SMILES	Potency [1]	Potency [2]	Potency [3]	Potency [4]	Potency [5]	Potency [6]	outcome [7]	Potency [8]	Potency [9]	outcome [10]	Potency [11]	Potency [12]	Potency [13]	Potency [14]	Potency [15]	Potency [16]	Potency [17]	Potency [18]	Potency [19]
CC1=CCC(=O)O1	inactive	inactive	inactive	inactive	inactive	inactive	inactive	inactive	inactive	inactive	inactive	inactive	inactive	inactive	inactive	inactive	inactive		
C#CC(O)CCC (centres undefined)	inactive	inactive	inactive	inactive	inactive	inactive	inactive	inactive		inactive	inactive	inactive	inactive	inactive	inactive	inactive	inactive	inactive	inactive
CC[N+](CC)(CC)Cc1ccccc1	inactive	inactive	inactive	inactive	inactive	inactive			inactive	inactive	inactive	inactive	inactive	inactive	inactive	inactive	inactive		inactive
CC(C)(C)C1=CC(=O)C=C(C(C)(C)C)C1=O	inactive	inactive	inactive	inactive	inactive	inactive	inactive		inactive	inactive	inactive	inactive	inactive	inactive	inactive	inactive	inactive	inactive	inactive
CCN(CC)CCSC(=O)C(c1ccccc1)c1ccccc1	inactive	inactive	inactive	29.8 µM (active)	inactive	inactive	inactive	inactive		inactive	inactive	inactive		inactive	inactive	inactive		inactive	inactive
CN(C)CCN1CCOCC1	inactive	inactive	inactive	inactive	inactive	inactive	inactive	inactive	inactive	inactive	inactive	inactive	inactive	inactive	inactive	inactive	inactive	inactive	inactive
CCCCOC(=O)C(C)CC (centres undefined)	inactive	inactive	inactive	inactive	inactive	inactive	inactive	inactive	inactive	inactive			inactive	inactive	inactive	inactive			inactive
